Assay results reported in PubChem BioAssay.
Activity calls are given as the source filed them.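 How the source made its calls, unless noted: active means compound that reduces growth-factor-driven endothelial tube area in a mixed cell culture, no cutoff stated; inactive means the rest.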

Key:
[1] = stimulators of nuclear beta-catenin in C2C12, primary screen, imaging, WNT3A-conditioned medium, mouse C2C12, NPC library (AID 1117326; in the data active means nuclear beta-catenin stimulation mostly above about 4.2%, no sharp cut-off; inactive means mostly below about 10%; further: reference of the scale not given here); conditions: stronger effect = higher value
[2] = stimulators of insulin release from INS-1E, primary screen, cell-based, 5 mM glucose, NPC library (AID 1117329;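 active means compound raises insulin release from rat beta cells at 5 mM glucose, no numeric limit stated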; further: reference of the scale not given here); conditions: rat INS-1E insulin secretion, at 10 µM, stronger effect = higher value
[3] = growth inhibition of GSK3B-pretreated HCT116 cells – cell-based, CellTiter-Glo, 0.2 to 20 µM (AID 1117336;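 active means compounds lowering colon cancer cell viability after pretreatment blocking the GSK3B kinase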); conditions: HCT116 viability after GSK3B inhibitor, at 20 µM, stronger effect = higher value
[4] = inhibition of endothelial tube formation, primary screen, imaging, VEGF stimulated, CD31 staining, tube area, NPC library (AID 1117340); conditions: VEGF-stimulated ADSC/ECFC co-culture, at 10 µM, stronger effect = higher value
[5] = glucagon-like peptide 1 release enhancers, primary assay, NCI-H716 cell line, NPC library (AID 1117341;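 active means compound raises GLP1 secretion from the human gut endocrine cells, with no numeric limit stated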; further: reference of the scale not given here); conditions: NCI-H716 cells, at 10 µM, stronger effect = higher value
[6] = HCT116 colon cancer cell growth inhibition, primary screen, CellTiter-Glo luminescence, NPC library (AID 1117342;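 active means compounds that lower survival of HCT116 colon cancer cells in the luminescence readout, no numeric limit stated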); conditions: at 20 µM (top of the series)
[7] = CellTiter-Glo luminescent readout of SW480 viability loss, NPC library primary (AID 1117343;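 active means compounds that lower viability of the colon cancer cells in the luminescence readout, with no numeric limit stated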); conditions: CellTiter-Glo luminescence; at 20 µM (top of the series)
[8] = decreased DLD-1 cellular survival, CellTiter-Glo luminescent readout, NPC compound collection, primary HTS (AID 1117346;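 active means compounds that lower survival of DLD-1 colon cancer cells in the luminescence readout, no cutoff given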); conditions: DLD-1 viability, CellTiter-Glo luminescence; at 20 µM (top of the series)

SMILES | nuclear beta-catenin stimulation ([1]; at 10 µM) | nuclear beta-catenin stimulation ([1]; stimulation, at 2 µM) [%] | insulin secretion stimulation [2] | viability decrease [3] | tube area decrease [4] | GLP1 secretion stimulation [5] | inhibition of viability [6] | viability decrease (inhibition) [7] | viability decrease (inhibition) [8]
O=C(Nc1ccc(Cl)c(Cl)c1)C1CC1 | 0.1% (inactive) | 0.9 | 2.2% (inactive) | 25.6% (inactive) | 24.7% (inactive) | -0.1% (inactive) | 43.4% (inactive) | 25.2% (inactive) | 9.7% (inactive)
O=[N+]([O-])c1nccn1CO[C@@H](CO)[C@H](O)CO | -0.2% (inactive) | -0.8 | 1.45% (inactive) | 40% (inactive) | -13.2% (inactive) | -3.1% (inactive) | 7.6% (inactive) | 2.3% (inactive) | -5.8% (inactive)
CC/C=C(\C(=O)N[C@@H]1C(=O)N2C(C(=O)OCOC(=O)C(C)(C)C)=C(COC(N)=O)CS[C@H]12)c1csc(N)n1 | -1% (inactive) | -0.1 | 1.85% (inactive) | -5.5% (inactive) | -9.6% (inactive) | -0.1% (inactive) | -6.4% (inactive) | -3.4% (inactive) | -17.7% (inactive)
CCCCCCCCCCCCCCCCCC(=O)O | 0.8% (inactive) | 0.7 | -1.2% (inactive) | -8.8% (inactive) | -12.7% (inactive) | -0.3% (inactive) | 1.8% (inactive) | 18.8% (inactive) | -6.85% (inactive)
O=[N+]([O-])c1ccc(Oc2ccc(N=C=S)cc2)cc1 | 36.7% (inactive) | 1.6 | -0.5% (inactive) | 97.7% (active) | 108% (active) | -5% (inactive) | 98.9% (active) | 95.7% (active) | 100% (active)
NC(=O)NS(=O)(=O)c1ccc(Cl)cc1 | 1.1% (inactive) | 16.9 | 3.4% (inactive) | -3.8% (inactive) | -14.2% (inactive) | -1.2% (inactive) | 2.5% (inactive) | -13.4% (inactive) | -2.8% (inactive)
Cc1ccccc1N1CCN(CCc2nnc3n2CCCC3)CC1 | -0.3% (inactive) | 0 | 0.9% (inactive) | 25.8% (inactive) | -13.2% (inactive) | 0.9% (inactive) | 6.7% (inactive) | 4.9% (inactive) | 7.3% (inactive)
C#C[C@]1(O)CC[C@@H]2[C@@H]3CCC4=CCCC[C@@H]4[C@H]3C(=C)C[C@@]21CC | 1% (inactive) | -0.9 | -1.9% (inactive) | 99.1% (active) | 55.3% (active) | -7.2% (inactive) | 99% (active) | 102% (active) | 101% (active)
CC(C)=CCC/C(C)=C/CC/C(C)=C/CCC(=O)OC/C=C(\C)CCC=C(C)C | 0.5% (inactive) | 0.6 | 5.2% (inactive) | -4.2% (inactive) | -4.6% (inactive) | 3.3% (inactive) | 1.5% (inactive) | -3.7% (inactive) | 2% (inactive)
CC(C)[C@H]1CC[C@H](C)C[C@H]1O | -2.2% (inactive) | -0.8 | 2.4% (inactive) | 2% (inactive) | -11.4% (inactive) | 7.7% (inactive) | 8.8% (inactive) | 17.2% (inactive) | 5.7% (active)
N=C(N)c1ccc(OCCCOc2ccc(C(=N)N)cc2)cc1 | -2.3% (inactive) | -0.9 | 2.7% (inactive) | -29.9% (inactive) | -17.1% (inactive) | -1.7% (inactive) | 7.1% (inactive) | 9.5% (inactive) | -2.6% (inactive)
O=C(O)c1ccccc1NCCc1ccccc1 | 1.2% (inactive) | 2.5 | 0.15% (inactive) | 42.9% (inactive) | 22.2% (inactive) | 1.4% (inactive) | 26.7% (inactive) | 50.6% (active) | -1.8% (inactive)
CN(C)C(=S)SC(=S)N(C)C | 31.6% (inactive) | 11.3 | -0.3% (inactive) | -6.55% (inactive) | -36.6% (inactive) | 4.1% (inactive) | 11.5% (inactive) | 35.3% (inactive) | 0.2% (inactive)
O=C(N/N=C/c1ccccc1O)c1ccncc1 | 32.2% (inactive) | 11.1 | -1.6% (inactive) | 94.3% (active) | 86.7% (active) | 2.1% (inactive) | 88.7% (active) | 106% (active) | 57.8% (active)
CCOC(=O)[C@@H](N)CS | -2% (inactive) | -1 | 2.3% (inactive) | -17.1% (inactive) | 2.3% (inactive) | 21% (active) | -5.6% (inactive) | 34.7% (inactive) | 4.2% (inactive)
NC(=O)COCCN1CCN(C(c2ccccc2)c2ccc(Cl)cc2)CC1 (configuration not stated) | -0.4% (inactive) | 1.4 | 1.7% (inactive) | -1.7% (inactive) | 9.8% (inactive) | 2.2% (inactive) | 7.4% (inactive) | -24.9% (inactive) | -5.9% (inactive)
c1ccc(CCNc2nc(-c3ccccc3)cs2)cc1 | 1.5% (inactive) | 0.6 | -1.4% (inactive) | 38.9% (inactive) | 34.9% (inactive) | -1.7% (inactive) | 57.7% (active) | 35.5% (inactive) | 31.5% (inactive)
CC(C)(C)CC(=O)OCC(=O)[C@@]1(O)CC[C@H]2[C@@H]3CCC4=CC(=O)C=C[C@]4(C)[C@H]3[C@@H](O)C[C@@]21C | 3% (inactive) | 0.9 | 0% (inactive) | -93.8% (inactive) | 10.8% (inactive) | 3.3% (inactive) | 20.7% (inactive) | 57.4% (active) | 13.2% (inactive)
Cc1cc(NS(=O)(=O)c2ccc(N)cc2)nc(C)n1 | 0.1% (inactive) | 0.7 | -1.1% (inactive) | 0.6% (inactive) | -1.9% (inactive) | -0.1% (inactive) | -10.6% (inactive) | 55% (active) | 29.8% (inactive)
CCC(=O)Nc1ccc(O)cc1 | 9.3% (inactive) | 1.9 | -2.2% (inactive) | -1% (inactive) | 16% (inactive) | 4.4% (inactive) | 12.2% (inactive) | 27% (inactive) | 14.6% (inactive)
CCCCCCCCCCCCOS(=O)(=O)O | 2.3% (inactive) | 1.9 | 0.9% (inactive) | -7.5% (inactive) | 4.9% (inactive) | 15.2% (inactive) | -7.97% (inactive) | -57.7% (inactive) | -12.9% (inactive)
CCCCCCCCCC(=O)O | -1.9% (inactive) | 0.7 | 3.3% (inactive) | -11.4% (inactive) | -24.1% (inactive) | 1.6% (inactive) | 7.9% (inactive) | 49.5% (inactive) | 4.9% (inactive)
Nc1ccc(C(=O)N2CC3CC(CN(Cc4ccccc4)C3)C2)cc1 | 3.2% (inactive) | 0.5 | 0.1% (inactive) | 1.2% (inactive) | -12.8% (inactive) | 1.7% (inactive) | 23.2% (inactive) | 9.4% (inactive) | 7.3% (inactive)
O=C(/C=C/c1ccccc1)OCc1ccccc1 | 1.3% (inactive) | 0.1 | -0.1% (inactive) | -14.9% (inactive) | 3% (inactive) | -1.3% (inactive) | 5.05% (inactive) | 19.3% (inactive) | 7.4% (inactive)
Cc1ccccc1N=Nc1ccc(N=Nc2c(O)ccc3ccccc23)c(C)c1 | 4.6% (inactive) | 5.4 | 1.7% (inactive) | 2.6% (inactive) | 38.9% (inactive) | -8.5% (inactive) | 6.3% (inactive) | 17.9% (inactive) | 15.4% (inactive)
CC(=O)Nc1ccn(C2COC(COC(=O)c3ccccc3)O2)c(=O)n1 (configuration not stated) | 8.2% (inactive) | -0.9 | 1% (inactive) | 54% (active) | 100% (active) | 1.2% (inactive) | 56.5% (active) | 26.9% (inactive) | 29.9% (inactive)
CCCCCCCCCCCC[N+](C)(C)Cc1ccccc1 | 7.4% (inactive) | -1.2 | 1.9% (inactive) | 99.3% (active) | 108% (active) | -2.1% (inactive) | 99.6% (active) | 78.1% (active) | 101% (active)
O=C1CC2(CCCC2)CC(=O)N1 | -0.8% (inactive) | -1.2 | 0.4% (inactive) | -4% (inactive) | -10.3% (inactive) | -1.6% (inactive) | 7.1% (inactive) | 2.5% (inactive) | -2.4% (inactive)
